Laboratory results taken from PubChem BioAssay.
Active and inactive are the calls of the source.

Legend:
[1] = system: Wnt5a (protein binding on small-molecule microarray); assay: Wnt5a binders on small-molecule microarray, primary screen, biophysical, 635/667 nm fluorescence (AID 1142); settings: 635 nm fluorescence, higher = more signal;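 further: fluorescence read at 667 nm with signal to noise per printed feature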
[2] = cell viability in Huh7 cells, primary screen, cytotoxicity control for HCV replication inhibitor project, CellTiter-Glo luminescence, basal, 48 h (AID 1143); settings: Huh7 HCV replicon, higher = more signal, called active from +8 up or from −8 down;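 further: Huh7 hepatoma cells carrying a hepatitis C replication reporter with no stimulus; test concentration not given here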
[3] = CREB reporter modulators without forskolin, primary screen, cell-based, PC12, CRE-LacZ reporter, unstimulated (AID 1145); settings: no forskolin, luminescence, 4.5 h, higher = more signal, called active from +8 up or from −8 down
[4] = CREB reporter modulators under forskolin, primary screen, cell-based, PC12, CRE-LacZ reporter, forskolin-stimulated (AID 1146); settings: luminescence, 4.5 h, higher = more signal, called active from +8 up or from −8 down;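 further: PC12 cells with 6xCRE LacZ reporter stimulated by forskolin 10 µM; beta-galactosidase reporter signal reflecting CREB driven transcription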
[5] = target: Streptavidin (Streptomyces avidinii) (UniProt P22629); assay: streptavidin binders on small-molecule microarray, primary screen, artefact control for SMM compound annotation, biophysical, 635/667 nm fluorescence (AID 1147); settings: streptavidin binding, higher = more signal;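 further: signal reflects streptavidin binding to arrayed compounds as a control protein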
Chain of Streptavidin (Streptomyces avidinii) (P22629 whole entry, looked up): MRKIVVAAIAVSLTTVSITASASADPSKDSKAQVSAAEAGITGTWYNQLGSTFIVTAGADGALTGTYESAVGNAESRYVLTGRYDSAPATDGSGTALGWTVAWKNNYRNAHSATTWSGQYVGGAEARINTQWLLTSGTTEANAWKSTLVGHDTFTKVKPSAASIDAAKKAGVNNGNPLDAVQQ

[6] = small-molecule binders of probe aInhba, primary screen, biochemical, small-molecule microarray, 635/667 nm fluorescence (AID 1148); settings: higher = more signal;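 further: score merges 667nm spot fluorescence with signal-to-noise for antibody binding to printed compounds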
[7] = target: Torsin-1A (Homo sapiens) (UniProt O14656); assay: torsin A binders from cell lysate, primary screen, small-molecule microarray, wild-type, 635/667 nm (AID 1149); settings: COS7 hTOR1A-WT lysate, 635 nm fluorescence, higher = more signal
Chain of Torsin-1A (Homo sapiens) (O14656 whole entry, looked up): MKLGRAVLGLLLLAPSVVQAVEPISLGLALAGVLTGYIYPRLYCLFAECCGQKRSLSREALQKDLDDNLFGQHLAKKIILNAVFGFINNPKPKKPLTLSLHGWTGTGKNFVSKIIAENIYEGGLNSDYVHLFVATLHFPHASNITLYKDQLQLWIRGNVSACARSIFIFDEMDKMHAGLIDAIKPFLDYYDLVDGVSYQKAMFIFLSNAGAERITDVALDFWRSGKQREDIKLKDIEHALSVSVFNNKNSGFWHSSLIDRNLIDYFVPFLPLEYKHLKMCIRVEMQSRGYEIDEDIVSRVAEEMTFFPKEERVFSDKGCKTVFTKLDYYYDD

[8] = target: Torsin-1A (Homo sapiens) (UniProt O14656); assay: small-molecule binders of mutant TOR1A in lysate, primary screen, cell lysate, small-molecule microarray, COS7 lysate, 635/667 nm fluorescence (AID 1150); settings: COS7 hTOR1A mutant lysate, 635 nm fluorescence, higher = more signal;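 further: score pools 667 nm emission and signal to noise measuring lysate protein binding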
[9] = system: Sonic hedgehog protein (Shh); assay: small-molecule binders of Shh protein, primary screen, biochemical, small-molecule microarray, 635/667 nm fluorescence (AID 1151); settings: small-molecule microarray binding, 635 nm fluorescence; higher = more signal;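 further: Shh protein binding to compounds spotted on small-molecule microarray slides; score combines spot fluorescence intensity with signal-to-noise across triplicate slides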
[10] = E. coli DRC41 culture turbidity changes, primary screen, E. coli filamentation inducer project, strain DRC41, OD650, 48 h (AID 1152);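 further: E. coli MC1000 strain DRC41 lacking acrAB efflux pump and sulA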; settings: E. coli DRC41 (acrAB sulA), higher = more signal, called active from +8 up or from −8 down
[11] = small-molecule binders of probe aLefty1, primary screen, biochemical, small-molecule microarray, 635/667 nm fluorescence (AID 1153); settings: higher = more signal;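 further: score merges spot fluorescence with signal-to-noise ratio from the scanned slide images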
[12] = PSAC antagonists in infected red cells, primary screen, cell-based, P. falciparum Indochina, OD700, 1 h (AID 1154); settings: P. falciparum Indochina infected RBC osmotic lysis, higher = more signal, called active from +8 up or from −8 down
[13] = PSAC antagonists in infected red cells, primary screen, cell-based, P. falciparum Indochina, OD700, 2 h (AID 1155);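 further: lysis reports solute entry through the parasite surface anion channel PSAC; channel blockers reduce lysis of infected cells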; settings: P. falciparum Indochina infected erythrocytes, osmotic lysis OD700; higher = more signal, called active from +8 up or from −8 down
[14] = osmotic lysis modulators in infected erythrocytes, primary screen, PSAC antagonist project, cell-based, P. falciparum Indochina, OD700, 3 h (AID 1156); settings: higher = more signal, called active from +8 up or from −8 down
[15] = PSAC antagonists in infected red cells, primary screen, cell-based, P. falciparum Indochina, OD700, 18 h (AID 1157); settings: P. falciparum Indochina infected erythrocytes, osmotic lysis OD700, 18 h; higher = more signal, called active from +8 up or from −8 down
[16] = modulators of S6 phosphorylation in cells, primary screen, cell-based, A549, cytoblot, luminescence, serum-stimulated (AID 1158); settings: A549 phospho-S6 cytoblot, 5 h, higher = more signal;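 further: serum-stimulated A549 lung adenocarcinoma cells; signal is phosphorylated S6 detected by cytoblot immunostaining with HRP secondary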
[17] = target: NADPH oxidase 2 (Homo sapiens) (UniProt P04839); assay: NOX2-dependent H2O2 signal modulators, primary screen, NOX inhibitor project, cell-based, HEK293-NOX2, PMA-stimulated, Amplex Red fluorescence (AID 1159); settings: 45 min, higher = more signal, called active from +8 up or from −8 down; further: test concentration not given here
Chain of NADPH oxidase 2 (Homo sapiens) (P04839 whole entry, looked up): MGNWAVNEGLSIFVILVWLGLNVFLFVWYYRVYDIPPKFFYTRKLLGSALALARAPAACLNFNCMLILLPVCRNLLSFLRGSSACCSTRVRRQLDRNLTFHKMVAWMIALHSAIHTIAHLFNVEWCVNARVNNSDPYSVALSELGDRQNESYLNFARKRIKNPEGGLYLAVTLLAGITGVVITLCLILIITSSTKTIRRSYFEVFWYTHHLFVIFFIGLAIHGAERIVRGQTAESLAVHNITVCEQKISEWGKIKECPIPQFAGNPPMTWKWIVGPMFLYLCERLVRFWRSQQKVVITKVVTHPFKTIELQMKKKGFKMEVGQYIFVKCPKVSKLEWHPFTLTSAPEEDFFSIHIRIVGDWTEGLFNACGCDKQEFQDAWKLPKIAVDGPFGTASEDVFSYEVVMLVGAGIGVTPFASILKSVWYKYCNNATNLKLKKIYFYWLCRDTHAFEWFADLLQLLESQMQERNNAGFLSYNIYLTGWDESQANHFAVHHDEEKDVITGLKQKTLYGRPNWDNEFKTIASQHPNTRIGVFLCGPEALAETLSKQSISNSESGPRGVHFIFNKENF

[18] = target: NADPH oxidase 4 (Homo sapiens) (UniProt Q9NPH5); assay: NOX4-dependent H2O2 signal modulators, primary screen, NOX inhibitor project, cell-based, HEK293-NOX4, tetracycline-induced, Amplex Red fluorescence (AID 1160); settings: 45 min, higher = more signal, called active from +8 up or from −8 down
Chain of NADPH oxidase 4 (Homo sapiens) (Q9NPH5 whole entry, looked up): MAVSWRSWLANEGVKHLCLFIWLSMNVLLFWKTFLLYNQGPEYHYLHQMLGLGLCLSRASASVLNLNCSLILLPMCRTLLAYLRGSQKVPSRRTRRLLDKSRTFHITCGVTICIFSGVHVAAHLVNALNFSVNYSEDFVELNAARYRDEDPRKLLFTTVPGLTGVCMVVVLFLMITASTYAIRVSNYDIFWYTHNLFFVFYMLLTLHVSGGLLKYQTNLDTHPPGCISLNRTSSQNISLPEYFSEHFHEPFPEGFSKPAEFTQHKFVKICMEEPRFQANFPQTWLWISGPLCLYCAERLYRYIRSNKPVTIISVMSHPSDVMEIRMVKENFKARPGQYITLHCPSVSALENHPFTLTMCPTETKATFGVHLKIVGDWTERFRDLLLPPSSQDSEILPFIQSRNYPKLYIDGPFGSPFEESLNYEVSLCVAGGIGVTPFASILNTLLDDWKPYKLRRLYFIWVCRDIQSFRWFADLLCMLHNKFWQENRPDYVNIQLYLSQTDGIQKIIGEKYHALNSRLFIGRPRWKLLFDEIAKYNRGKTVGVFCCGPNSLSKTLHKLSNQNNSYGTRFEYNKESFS

[19] = target: NADPH oxidase 5 (Homo sapiens) (UniProt Q96PH1); assay: NOX5-dependent H2O2 signal modulators, primary screen, NOX inhibitor project, cell-based, HEK293-NOX5, Amplex Red fluorescence (AID 1161); settings: HEK293-NOX5, ionomycin, 45 min, higher = more signal
Chain of NADPH oxidase 5 (Homo sapiens) (Q96PH1 whole entry, looked up): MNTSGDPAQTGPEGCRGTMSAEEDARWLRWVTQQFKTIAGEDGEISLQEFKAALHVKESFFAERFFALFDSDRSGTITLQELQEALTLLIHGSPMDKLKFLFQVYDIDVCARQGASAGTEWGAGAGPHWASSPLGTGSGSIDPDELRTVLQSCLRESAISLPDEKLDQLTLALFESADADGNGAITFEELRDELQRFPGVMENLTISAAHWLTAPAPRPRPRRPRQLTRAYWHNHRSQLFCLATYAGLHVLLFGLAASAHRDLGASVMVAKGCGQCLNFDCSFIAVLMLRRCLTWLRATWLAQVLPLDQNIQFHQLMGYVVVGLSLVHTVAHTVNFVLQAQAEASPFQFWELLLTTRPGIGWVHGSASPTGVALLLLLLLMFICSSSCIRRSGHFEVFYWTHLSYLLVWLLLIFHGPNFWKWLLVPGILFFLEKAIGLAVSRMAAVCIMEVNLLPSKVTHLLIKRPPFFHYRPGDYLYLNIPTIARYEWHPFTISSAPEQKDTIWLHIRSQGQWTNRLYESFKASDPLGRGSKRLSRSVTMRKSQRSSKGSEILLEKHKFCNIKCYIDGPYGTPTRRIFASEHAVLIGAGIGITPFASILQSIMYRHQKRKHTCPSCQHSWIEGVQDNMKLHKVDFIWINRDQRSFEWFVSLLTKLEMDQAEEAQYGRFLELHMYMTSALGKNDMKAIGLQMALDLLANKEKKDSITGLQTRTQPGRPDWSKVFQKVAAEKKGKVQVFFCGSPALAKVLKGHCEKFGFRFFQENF

[N-]=[N+]=NCc1ccccc1C[C@@]1(C(=O)N2CCOCC2)N=C(c2ccc(OCCCO)cc2)O[C@@H]1c1ccccc1N=[N+]=[N-]
composite z-score [1]: 0.994 | z-score [2]: -3.63 (inactive) | z-score [3]: 0.218 (inactive) | z-score [4]: -1.23 (inactive) | composite z-score [5]: 1.43 | composite z-score [6]: 0.421 | composite z-score [7]: 0.783 | composite z-score [8]: 0.987 | composite z-score [9]: 0.144 | z-score [10]: 0.664 (inactive) | composite z-score [11]: 1.1 | z-score [12]: 30.5 (active) | z-score [13]: 27.7 (active) | z-score [14]: 2.82 (inactive) | z-score [15]: 7.87 (inactive) | z-score [16]: 1.36 | z-score [17]: -1.49 (inactive) | z-score [18]: 0.897 (inactive) | z-score [19]: -0.107

C[C@H]1COC(=O)[C@@H]2CCCN2C(=O)[C@@H](C)COC(=O)[C@@H]2CCCN2C1=O
composite z-score [1]: 0.0246 | z-score [2]: -0.0001 (inactive) | z-score [3]: 0.613 (inactive) | z-score [4]: -0.881 (inactive) | composite z-score [5]: -0.269 | composite z-score [6]: 0.0086 | composite z-score [7]: -0.213 | composite z-score [8]: 0.25 | composite z-score [9]: 0.355 | z-score [10]: 0.407 (inactive) | composite z-score [11]: -0.147 | z-score [12]: -0.0889 (inactive) | z-score [13]: 0.0593 (inactive) | z-score [14]: 0.425 (inactive) | z-score [15]: -0.187 (inactive) | z-score [16]: 0.33 | z-score [17]: 0.764 (inactive) | z-score [18]: 0.382 (inactive) | z-score [19]: -0.406

CO[C@@H]1COC(=O)[C@H](COCc2ccccc2)NC(=O)CC=C[C@@H](C)[C@H](OC)COC(=O)[C@H](COCc2ccccc2)NC(=O)CC=C[C@H]1C
composite z-score [1]: 0.0648 | z-score [2]: -0.853 (inactive) | z-score [3]: 0.336 (inactive) | z-score [4]: -0.401 (inactive) | composite z-score [5]: -0.405 | composite z-score [6]: -0.2 | composite z-score [7]: 0.692 | composite z-score [8]: 0.209 | composite z-score [9]: 0.839 | z-score [10]: -0.207 (inactive) | composite z-score [11]: 0.113 | z-score [12]: -0.279 (inactive) | z-score [13]: -0.562 (inactive) | z-score [14]: -0.646 (inactive) | z-score [15]: -1.73 (inactive) | z-score [16]: 0.37 | z-score [17]: 1.15 (inactive) | z-score [18]: 0.931 (inactive) | z-score [19]: 0.314

C=CCC(OC(C)=O)[C@@H]1[C@@H](N(Cc2cc3ccccc3o2)C(=O)c2ccc(C)cc2)c2cc(OCCCO)ccc2N1C(=O)c1ccc2ccccc2n1 (stereo partly specified)
composite z-score [1]: -0.0502 | z-score [2]: -0.17 (inactive) | z-score [3]: 5.44 (inactive) | z-score [4]: -0.273 (inactive) | composite z-score [5]: 0.184 | composite z-score [6]: -0.0266 | composite z-score [7]: 0.369 | composite z-score [8]: -0.368 | composite z-score [9]: 0.609 | z-score [10]: 3.08 (inactive) | composite z-score [11]: -0.007 | z-score [12]: 0.834 (inactive) | z-score [13]: 0.345 (inactive) | z-score [14]: -0.629 (inactive) | z-score [15]: 0.432 (inactive) | z-score [16]: 0.469 | z-score [17]: 0.12 (inactive) | z-score [18]: 0.589 (inactive) | z-score [19]: 1.51

CO[C@H]1O[C@H](CO)[C@@H](OC(=O)Nc2ccccc2)[C@H](OC(=O)Nc2ccc3c(c2)OCO3)[C@@H]1OC(=O)Nc1ccc2c(c1)OCO2
composite z-score [1]: 0.328 | z-score [2]: -3.67 (inactive) | z-score [3]: 0.185 (inactive) | z-score [4]: -2.4 (inactive) | composite z-score [5]: 0.232 | composite z-score [6]: -0.0079 | composite z-score [7]: 0.433 | composite z-score [8]: 0.876 | composite z-score [9]: 0.599 | z-score [10]: 1.44 (inactive) | composite z-score [11]: 0.273 | z-score [12]: 9.35 (active) | z-score [13]: -0.145 (inactive) | z-score [14]: 1.78 (inactive) | z-score [15]: -2 (inactive) | z-score [16]: 1.27 | z-score [17]: 0.679 (inactive) | z-score [18]: 0.0792 (inactive) | z-score [19]: -0.922

CCC(=O)[C@]12O[C@@]3([C@@H]4C(=O)OCC[C@@H]41)N(CC)C(C)=C(C(=O)OC)[C@@H](c1ccccc1)N3C2=O
composite z-score [1]: -0.0488 | z-score [2]: -3.62 (inactive) | z-score [3]: -0.0708 (inactive) | z-score [4]: -1.58 (inactive) | composite z-score [5]: -0.194 | composite z-score [6]: -0.283 | composite z-score [7]: -0.0028 | composite z-score [8]: -0.063 | composite z-score [9]: 1.92 | z-score [10]: 0.362 (inactive) | composite z-score [11]: -0.29 | z-score [12]: 0.91 (inactive) | z-score [13]: -0.071 (inactive) | z-score [14]: -1.35 (inactive) | z-score [15]: -1.08 (inactive) | z-score [16]: 0.815 | z-score [17]: 1.5 (inactive) | z-score [18]: -1.36 (inactive) | z-score [19]: 0.922

CC(C)N1CC=CC23O[C@@H]4/C=C\CCCOC(=O)C4[C@H]2C(=O)N(CCO)[C@@H]3C1=O (stereo partly specified)
composite z-score [1]: -0.0732 | z-score [2]: -1.04 (inactive) | z-score [3]: -0.358 (inactive) | z-score [4]: -0.457 (inactive) | composite z-score [5]: -0.0353 | composite z-score [6]: -0.0695 | composite z-score [7]: -0.373 | composite z-score [8]: -0.582 | composite z-score [9]: 0.289 | z-score [10]: 3.41 (inactive) | composite z-score [11]: -0.0518 | z-score [12]: 2.92 (inactive) | z-score [13]: 0.236 (inactive) | z-score [14]: 0.716 (inactive) | z-score [15]: -0.806 (inactive) | z-score [16]: 0.54 | z-score [17]: 1.23 (inactive) | z-score [18]: 0.375 (inactive) | z-score [19]: 1.84

CC(C)(C)OC(=O)CC[C@@]1(C(=O)NCc2ccccc2)N=C(c2ccc(OCCCO)cc2)O[C@@H]1c1ccccc1
composite z-score [1]: 0.337 | z-score [2]: -4.58 (inactive) | z-score [3]: 0.573 (inactive) | z-score [4]: -2.42 (inactive) | composite z-score [5]: 1.41 | composite z-score [6]: 0.346 | composite z-score [7]: 0.461 | composite z-score [8]: 1.04 | composite z-score [9]: -0.282 | z-score [10]: 1.9 (inactive) | composite z-score [11]: 0.736 | z-score [12]: 23.9 (active) | z-score [13]: 11.3 (active) | z-score [14]: 1.61 (inactive) | z-score [15]: 1.7 (inactive) | z-score [16]: 3.43 | z-score [17]: -1.25 (inactive) | z-score [18]: 0.596 (inactive) | z-score [19]: -0.58

C=CCN1C(=O)[C@]2(O[C@H](CCn3cc(CCO)nn3)[C@@H]([Si](C)(C)c3ccc(OC)cc3)[C@@H]2C)c2cc(NC(=O)c3ccc(OC)cc3)ccc21
composite z-score [1]: 0.46 | z-score [2]: -4.16 (inactive) | z-score [3]: 7.29 (inactive) | z-score [4]: -1.63 (inactive) | composite z-score [5]: 0.132 | composite z-score [6]: -0.0598 | composite z-score [7]: 1.06 | composite z-score [8]: 0.66 | composite z-score [9]: 1.61 | z-score [10]: 1.24 (inactive) | composite z-score [11]: 0.13 | z-score [12]: 11.3 (active) | z-score [13]: -0.0473 (inactive) | z-score [14]: 0.715 (inactive) | z-score [15]: -1.36 (inactive) | z-score [16]: 0.173 | z-score [17]: 0.891 (inactive) | z-score [18]: 1.28 (inactive) | z-score [19]: 0.385
